Results filed as inconclusive are left out. A number with no mark means an inactive call. Activity calls are given as the source filed them. The call rests on the fitted dose curve; in most records, active means well fitted cell-killing curve with a large enough effect in the repeat runs; inconclusive means weak or mixed curves, or effect the other way; inactive means no such curve, though single readings can be large or run the other way.
On the % scale 0 is the no-effect control and ±100 the full control effect.

The nature of the experiment: qHTS assay for small molecule activators of the heat shock response signaling pathway - cell viability counter screen (AID 743209). Further: nearly all actives have a fitted effect of over 50% in size. To be noted: HSE-bla HeLa viability, CellTiter-Glo luminescence, 5 h; series mostly up to 62.6 µM. An excerpt:
U.S. Tox21 Program National Center for Advancing Translational Sciences [NCATS] NIH Chemical Genomics Center [NCGC] U.S. Environmental Protection Agency [EPA] National Institutes of Environmental Health Sciences [NIEHS] National Toxicology Program [NTP] U.S. Food and Drug Administration [FDA] Tox21 Assay Overview: Various chemicals, environmental and physiological stress conditions may lead to the activation of heat shock response/ unfolded protein response (HSR/UPR). There are three heat shock transcription factors (HSFs) (HSF-1, -2, and -4) mediating transcriptional regulation of the human HSR. To identify the compounds that activate HSR signaling, HSE-bla HeLa cell line (Invitrogen, Carlsbad, CA, USA) containing a beta-lactamase reporter gene under the control of the heat shock response elements was used to screen Tox21 10K compound library. The cytotoxicity of the Tox21 compound library against the HSE-bla HeLa cell line was tested in parallel by measuring the cell viability using CellTiter-Glo assay (Promega, Madison, WI) in the same wells.
Tox21 Assay Protocol Summary: The CellSensor HSE-bla HeLa cells (Invitrogen, Carlsbad, CA, USA) were dispensed at 1500 cells/6uL/well into 1536-well black wall/clear bottom plates using a Multidrop combi (Thermo Fisher Scientific, Waltham, MA) dispenser. After the assay plates were incubated at 37 C and 5% CO2 overnight, 23 nL of compounds dissolved in DMSO, positive controls or DMSO only was transferred to the assay plate by a Pintool station (Kalypsys, San Diego, CA). The plates were incubated at 37 C for 5 h. After 1 uL of LiveBLAzerTM B/G FRET substrate was added using a Flying Reagent Dispenser (FRD, Beckman Coulter, Indianapolis, IN, USA), the plates were incubated at room temperature for 2.5 h, and fluorescence intensity was measured by an Envision plate reader (PerkinElmer, Shelton, CT). For cell viability readout that measures cytotoxicity, 3 ul/well of CellTiter-Glo reagent was added into the assay plates using a FRD. After 30 min incubation at room temperature, the luminescence intensity in the plates was measured using a ViewLux (PerkinElmer) plate reader.
(In qHTS, concentration-response curves come from the screen itself.)
In the case of `COC[C@H](c1ccc(C(F)(F)F)cc1)N1CCN(C2(C)CCN(C(=O)c3c(C)ncnc3C)CC2)C[C@H]1C`, the outcome was inactive.
Still for that read-out and setting: with `O=S(=O)(c1cccc2cnccc12)N1CCCNCC1` the entry was “inactive”; with `C=C(C)C(=O)OCCC(C)OC(=O)C(=C)C` (stereo not given), “inactive”.
Turning to `FC(F)(F)C(F)(F)C(F)(F)C(F)(F)C(F)(F)C(F)(F)C(F)(F)C(F)(F)C(F)(F)C(F)(F)F`, the activity change, negative = cytotoxicity is 3.17% [at 5.95 µM].
Take `CCc1cc(S(=O)(=O)O)c2cc(C(C)C)cccc1-2`: the molecule was called inactive.
As for `O=C(O)c1cccc(C(=O)O)n1`, the molecule was classed as inactive.
Turning to `Cc1c(C)n(CCN(C)C)c2ccc(C(=O)OCCN(C)C)cc12`, the result was inactive.
For `CO`, the molecule was called inactive.
On the same count and under the same terms, next, `Cc1ccc(N)cc1[N+](=O)[O-]`: “inactive”.
As for `CC(C)c1cccc(O)c1`, the outcome was inactive.
As for `CCC(=O)/C=C/c1ccc(OC)cc1`, the result was inactive.
Same read-out and setting: with `C=CCOCC(O)CS(=O)(=O)O` (stereo not given) the entry was “inactive”; with `c1ccc(CCCc2ccccn2)cc1`, “inactive”; with `CC(C)N1C(=O)c2ccccc2C1=O`, “inactive”.
Consider `Cc1cc(C)cc(OCC2CNC(=O)O2)c1` (stereo not given), for which the molecule was called inactive.
On to `O=c1[nH]c2ccccc2c(=O)n1CCCl`, for which the call was inactive.
With `Cc1c(F)cc2c(=O)c(C(=O)O)cn3c2c1CCC3C` (stereo not given), the result was inactive.
Same read-out and setting: next, `COc1ccc(N=[N+]([O-])c2ccc(OC)cc2)cc1`: “inactive”; `CC(C=O)Cc1ccc(C(C)C)cc1` (stereo not given): “inactive”; `CCCCCCCCCCCCI`: “inactive”.
For `COCc1ccc(COC)cc1`, the call was inactive.
On the same count and under the same terms, with `N#CCc1ccccc1[N+](=O)[O-]` the entry was “inactive”.
For the molecule `CC(C)=CCC/C(C)=C/C(=O)O`, the outcome was inactive.
Same read-out and setting: next, `CC(C)(C)CC(C)(C)N`: “inactive”.
Take `COC(=O)[C@H]1[C@H]2C[C@@H]3c4[nH]c5cc(OC)ccc5c4CCN3C[C@H]2C[C@@H](OC(=O)COc2ccc(OC)cc2)[C@@H]1OC`: the result was inactive.
On the same count and under the same terms, with `C=CCn1c(=O)n([C@@H]2O[C@H](CO)[C@@H](O)[C@H]2O)c2nc(N)[nH]c(=O)c21` the entry was “inactive”.
Same read-out and setting: next, `Nc1[nH]c(=O)ncc1F`: “inactive”; `CC(C)COC(=O)C(C)C`: “inactive”; `O=C(O)c1ccccc1S`: “inactive”.
Still for that read-out and setting: with `CCCCCCOC(=O)CC(CC(=O)OCCCCCC)(OC(=O)CCC)C(=O)OCCCCCC` the entry was “inactive”.
As for `C1=C\CC/C=C\CC/C=C\CC/1`, the call was inactive.
`C=CCSCC1Nc2cc(Cl)c(S(N)(=O)=O)cc2S(=O)(=O)N1` (stereo not given): the molecule was called inactive.
For `Nc1cc(N)cc(C(=O)O)c1`, the molecule was called inactive.
For the molecule `N#CC1(O)CCCCC1`, the result was inactive.
In the case of `C1CCCCCCCCCCC1`, the call was inactive.
With `C#CC(O)C(CC)CCCC` (stereo not given), the call was inactive.
Same read-out and setting: with `COCCOC(=O)CC#N` the entry was “inactive”.
Same read-out and setting: with `CC(C)COC(=O)c1ccccc1O` the entry was “inactive”.
Same read-out and setting: with `CCN1CCCC1CNC(=O)c1cc(S(N)(=O)=O)ccc1OC` (stereo not given) the entry was “inactive”.
For the molecule `CC(=O)N[C@@H](CCC(N)=O)C(=O)O`, the molecule was called inactive.
